# Laboratory results published in PubChem BioAssay (NCATS).
# “And” between values parts separate entries of the source, which are not always exact repeats. Equal entries are not always repeated. Inconclusive results are not listed. A call without a number means that no potency is given here. A number with no mark means an inactive call. The source made the active and inactive calls. Calls follow the shape of the dose curve; as a rule, active = well fitted inhibition curve with a large enough effect; inconclusive = small, poorly fitted or top-dose-only effect; inactive = flat fitted curve, though single readings scatter.
# How the values were obtained:
# [1] = qHTS profiling for inhibitors of Plasmodium falciparum proliferation (AID 504749); also: nearly all actives have a fitted effect of over 60% in size; settings: P. falciparum in erythrocytes, SYBR Green DNA, 72 h
# How it was run: (§1)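 Readout was DNA-dye fluorescence from lysed cultures, ex 485/em 535 nm. Parasitized red cells had grown 72 h with compound; data scaled between 0.29 uM artemisinin and DMSO wells and corrected using vehicle-only plates.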
# [2] = tested on: 3D7; assay: as above; settings: P. falciparum in erythrocytes, SYBR Green DNA, 72 h; series mostly up to 28.7 µM
# How it was run: as §1
# [3] = tested on: 7G8; assay: as above; settings: P. falciparum in erythrocytes, SYBR Green DNA, 72 h; series mostly up to 28.7 µM
# How it was run: as §1
# [4] = tested on: AA1029; assay: as above; settings: P. falciparum in erythrocytes, SYBR Green DNA, 72 h; series mostly up to 28.7 µM
# How it was run: as §1
# [5] = tested on: AS120; assay: as above; settings: P. falciparum in erythrocytes, SYBR Green DNA, 72 h; series mostly up to 28.7 µM
# How it was run: as §1
# [6] = tested on: ATS189; assay: as above; settings: P. falciparum in erythrocytes, SYBR Green DNA, 72 h; series mostly up to 28.7 µM
# How it was run: as §1
# [7] = tested on: ATS95; assay: as above; settings: P. falciparum in erythrocytes, SYBR Green DNA, 72 h; series mostly up to 28.7 µM
# How it was run: as §1
# [8] = tested on: C2A; assay: as above; settings: P. falciparum in erythrocytes, SYBR Green DNA, 72 h; series mostly up to 28.7 µM
# How it was run: as §1
# [9] = tested on: CP185; assay: as above; settings: P. falciparum in erythrocytes, SYBR Green DNA, 72 h; series mostly up to 28.7 µM
# How it was run: as §1
# [10] = tested on: CP191; assay: as above; settings: P. falciparum in erythrocytes, SYBR Green DNA, 72 h; series mostly up to 28.7 µM
# How it was run: as §1
# [11] = at 28.7 µM (top of the series), parasite line A
# [12] = at 28.7 µM (top of the series), parasite line B
# [13] = at 12.8 µM (top of the series), parasite line A
# [14] = at 12.8 µM (top of the series), parasite line B
# Potency is read from the fitted curve at half-maximal effect.
SMILES,"activity, negative = inhibition [1, 11]","activity, negative = inhibition [1, 12]",Potency [2],Potency [3],Potency [4],Potency [5],Potency [6],Potency [7],Potency [8],Potency [9],Potency [10],"activity, negative = inhibition [1, 13] [%]","activity, negative = inhibition [1, 14] [%]"
CCN(CC)CCSC(=O)C(c1ccccc1)c1ccccc1,10.5% and 6.38%,-0.418% and -7.05%,inactive,inactive,inactive,inactive,inactive,inactive,inactive,inactive,inactive,–,–
[O-][n+]1cccc(CO)c1,-0.247%,11.6%,inactive,inactive,inactive,inactive,inactive,inactive,inactive,inactive,inactive,–,–
Nc1ccc(S(=O)(=O)Nc2ccccc2)cc1,-9.52%,11.6%,inactive,inactive,inactive,inactive,inactive,inactive,inactive,inactive,inactive,–,–
CCCCC(CC)COC(=O)c1ccccc1O (stereo not given),5.45%,-0.719%,inactive,inactive,inactive,inactive,inactive,inactive,inactive,inactive,inactive,–,–
CC(=O)Oc1ccc(C2(c3ccc(OC(C)=O)cc3)C(=O)Nc3ccccc32)cc1,5.01% and 7.68%,2.92% and 4.08%,inactive,inactive,inactive,inactive,inactive,inactive,inactive,inactive,inactive,–,–
C[C@](N)(Cc1ccc(O)cc1)C(=O)O,4.44%,11.9%,inactive,inactive,inactive,inactive,inactive,inactive,inactive,inactive,inactive,–,–
CCOc1ccc2ccccc2c1C(=O)N[C@@H]1C(=O)N2[C@@H]1SC(C)(C)[C@@H]2C(=O)O,–,–,inactive,inactive,inactive,inactive,inactive,inactive,inactive,inactive,inactive,11.5,-19.5
O=C1c2c(O)cccc2Cc2cccc(O)c21,14.6%,-4.21%,inactive,inactive,inactive,inactive,inactive,inactive,inactive,inactive,inactive,–,–
CCCCN(CCCC)CCCOC(=O)c1ccc(N)cc1,–,–,inactive,inactive,inactive,inactive,inactive,inactive,inactive,inactive,inactive,-10.5,3.88
C#CCN(C)Cc1ccccc1,–,–,inactive,inactive,inactive,inactive,inactive,inactive,inactive,inactive,inactive,7.21,-0.897
CCOC(=O)[C@H](CCc1ccccc1)N[C@@H](C)C(=O)N1C(=O)N(C)C[C@H]1C(=O)O,8.56%,16.1%,inactive,inactive,inactive,inactive,inactive,inactive,inactive,inactive,inactive,–,–
O=C(O)CN1C(=O)c2cccc3cccc(c23)C1=O,-2.87%,1.81%,inactive,inactive,inactive,inactive,inactive,inactive,inactive,inactive,inactive,–,–
O=c1[nH]c(=O)c2[nH]c(=O)[nH]c2[nH]1,-3.55%,2.26%,inactive,inactive,inactive,inactive,inactive,inactive,inactive,inactive,inactive,–,–
CC1(C)[C@@H]2CC[C@@]1(C)C(=O)C2,5.82%,6.35%,inactive,inactive,inactive,inactive,inactive,inactive,inactive,inactive,inactive,–,–
O=C1OC(OC(=O)c2cccnc2Nc2cccc(C(F)(F)F)c2)c2ccccc21 (stereo not given),-4.18%,2.45%,inactive,inactive,inactive,inactive,inactive,inactive,inactive,inactive,inactive,–,–
C[C@H](N)[C@H](O)c1cccc(O)c1,–,–,inactive,inactive,inactive,inactive,inactive,inactive,inactive,inactive,inactive,4.05,-0.641
COc1ccc(Cl)cc1C(=O)NCCc1ccc(S(=O)(=O)NC(=O)NC2CCCCC2)cc1,10.8%,8.21%,inactive,inactive,inactive,inactive,inactive,inactive,inactive,inactive,inactive,–,–
Nc1nc2c(ncn2CCC(CO)CO)c(=O)[nH]1,3.65%,-4.23%,inactive,inactive,inactive,inactive,inactive,inactive,inactive,inactive,inactive,–,–

SMILES,"activity, negative = inhibition [1, 11]","activity, negative = inhibition [1, 12]",Potency [2],Potency [3],Potency [4],Potency [5],Potency [6],Potency [7],Potency [8],Potency [9],Potency [10],"activity, negative = inhibition [1, 13] [%]","activity, negative = inhibition [1, 14] [%]"
N[C@@H](CSCCCO)C(=O)O,-6.32%,-2.52%,inactive,inactive,inactive,inactive,inactive,inactive,inactive,inactive,inactive,–,–
O=S(=O)(O)NC1CCCCC1,2.07%,5.79%,inactive,inactive,inactive,inactive,inactive,inactive,inactive,inactive,inactive,–,–
NC(=O)NC(=O)Cc1ccccc1,2.68%,-4.74%,inactive,inactive,inactive,inactive,inactive,inactive,inactive,inactive,inactive,–,–
Oc1cn2c(n1)Nc1ccc(Cl)c(Cl)c1C2,7.35%,-8.41%,inactive,inactive,inactive,inactive,inactive,inactive,inactive,inactive,inactive,–,–
CC1(C)OC(=O)NC1=O,17.2%,21.8%,inactive,inactive,inactive,inactive,inactive,inactive,inactive,inactive,inactive,–,–
Nc1ccc(S(=O)(=O)NC(=O)c2ccccc2)cc1,–,–,inactive,inactive,inactive,inactive,inactive,inactive,inactive,inactive,inactive,10.4,13.1
Cc1cc(CC(=O)O)n(C)c1C(=O)c1ccc(Cl)cc1,-8.03% and -6.63%,-3.67% and -0.286%,inactive,inactive,inactive,inactive,inactive,inactive,inactive,inactive,inactive,–,–
CCCn1cnc2c1c(=O)n(CCCCC(C)=O)c(=O)n2C,-5.61%,-0.0808%,inactive,11.2 µM (active),inactive,inactive,inactive,inactive,inactive,inactive,inactive,–,–
C[C@@H]1CN(c2c(F)c(F)c3c(=O)c(C(=O)O)cn(C4CC4)c3c2F)C[C@H](C)N1,9.49%,3.41%,inactive,inactive,inactive,inactive,inactive,inactive,inactive,inactive,inactive,–,–
CCn1cc(C(=O)O)c(=O)c2cnc(N3CCNCC3)nc21,–,–,inactive,inactive,inactive,inactive,inactive,inactive,inactive,inactive,inactive,7.13,-22.6
CCN(CC)CCNC(=O)c1cc(Cl)c(N)cc1OC,11.7%,-3.16%,inactive,inactive,inactive,inactive,inactive,inactive,inactive,inactive,inactive,–,–
CC(O)CN(CCN(CC(C)O)CC(C)O)CC(C)O (stereo not given),7.8%,-1.51%,inactive,inactive,inactive,inactive,inactive,inactive,inactive,inactive,inactive,–,–
NCC(=O)CCC(=O)O,2.38%,-2.04%,inactive,inactive,inactive,inactive,inactive,inactive,inactive,inactive,inactive,–,–
CCCCCCCCCCCCOS(=O)(=O)O,2.98%,-1.46%,inactive,inactive,inactive,inactive,inactive,inactive,inactive,inactive,inactive,–,–
Cc1cccc(C)c1NC(=O)CN(CC(=O)O)CC(=O)O,13.4%,2.17%,inactive,inactive,inactive,inactive,inactive,inactive,inactive,inactive,inactive,–,–
OCC(O)CN1CCN(c2ccccc2)CC1 (stereo not given),5.92%,10.4%,inactive,inactive,inactive,inactive,inactive,inactive,inactive,inactive,inactive,–,–
NCCNCCNCCN,4.28%,2.86%,inactive,inactive,inactive,inactive,inactive,–,inactive,inactive,inactive,–,–
NCCNCCNCCNCCN,12.5%,-2.06%,inactive,inactive,inactive,inactive,inactive,inactive,inactive,inactive,inactive,–,–
